Source: PubChem BioAssay AID430 (Sanford-Burnham Center for Chemical Genomics, 2006)
Among all 63,000 compounds or so, about 1,100 (1.7%) were called active. This is one part of a sample in which actives are shown more often than they occur. Cut-off read from the data, not from the text of the source: active = cytotoxicity above about 50%; inactive = the rest. Measured potencies and affinities stand elsewhere.

Assay: cytotoxicity in HPDE-C7 cells, cell-based, fluorescence, HTS (AID 430);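 note: cells exposed to compound for 48 hours before viability readout; 0% = vehicle and 100% = reference cytotoxic drug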
Conditions: HPDE-C7 pancreatic duct cells viability, at 10 µM, hits give high values

With `Cc1cccc(Nc2ccccc2)c1` as the compound, how does the cytotoxicity read?
Its cytotoxicity is -12.8% (inactive).

Which cytotoxicity does the source give for `Cc1ccc(S(=O)(=O)Nc2cccc(-c3cn4ccsc4n3)c2)cc1` here?
Its cytotoxicity is 52.4% (active).

Which cytotoxicity does the source give for `CCCn1c(CN(Cc2ccccc2)Cc2ccccc2)nc2c1c(=O)n(C)c(=O)n2C` here?
The cytotoxicity was -14.9% (inactive).

With `Cc1cc(C(=O)N2CCN(c3cccc(Cl)c3)CC2)c(C)o1` as the compound, how does the cytotoxicity read?
Its cytotoxicity is 53.3% (active).

With `O=C(NC1CC2CCCC(C1)N2S(=O)(=O)c1ccccc1)c1ccccc1` (stereo not drawn) as the compound, how does the cytotoxicity read?
Its cytotoxicity is -1.3% (inactive).

For `Cc1ccc(-c2noc(-c3cccs3)n2)cc1`, which cytotoxicity is on record?
The cytotoxicity was 0.6% (inactive).

Which cytotoxicity does the source give for `COc1ccc2c(c1)C1(Nc3ccccc3C(=O)N1c1ccccc1)C(=O)N2` (stereo not drawn) here?
Its cytotoxicity is -14.8% (inactive).

For `COc1ccc(NC2c3ccccc3C(=O)N2Cc2ccco2)cc1OC` (stereo not drawn), which cytotoxicity is on record?
The cytotoxicity was 17.8% (inactive).

Which cytotoxicity does the source give for `COCc1cc(=O)[nH]c(Nc2nc(C)c3ccc(C)cc3n2)n1` here?
The cytotoxicity was 5.4% (inactive).

For `Cc1ccc(-c2cc(C(=O)N3CCOCC3)c3ccccc3n2)cc1`, which cytotoxicity is on record?
Its cytotoxicity is -8.5% (inactive).

For `Cc1cccc(Nc2nc(NC(C)C)nc(Oc3ccc(=O)n(C)n3)n2)c1`, which cytotoxicity is on record?
Its cytotoxicity is -11.3% (inactive).

For `O=C(CN1CCc2ccccc2C1)Nc1ccccc1N1CCCCCC1`, which cytotoxicity is on record?
Its cytotoxicity is 93.4% (active).

For `COc1ccc(-c2cc(C(F)(F)F)n3ncc(C(=O)O)c3n2)cc1OC`, which cytotoxicity is on record?
The cytotoxicity was 2% (inactive).

With `CC1=C(C(=O)N(C)C)C(c2ccc(Cl)c(Cl)c2)NC(=O)N1` (stereo not drawn) as the compound, how does the cytotoxicity read?
The cytotoxicity was -1.2% (inactive).

Which cytotoxicity does the source give for `C[C@]12CC[C@@H]3c4ccc(O)cc4CC[C@H]3[C@@H]1CCC2=O` here?
Its cytotoxicity is 12.1% (inactive).

With `COc1ccccc1CNC(=O)C1CCCN(S(=O)(=O)c2c(C)[nH]c(=O)[nH]c2=O)C1` (stereo not drawn) as the compound, how does the cytotoxicity read?
The cytotoxicity was -20.9% (inactive).

For `O=C(c1ccco1)N1CCN(Cc2ccc(Cl)cc2)CC1`, which cytotoxicity is on record?
The cytotoxicity was -3.7% (inactive).

For `CC(=O)Nc1cccc(NC(=O)c2ccco2)c1`, which cytotoxicity is on record?
The cytotoxicity was -14.2% (inactive).

With `CCOC(=O)Cn1nc(-c2ccc(Cl)cc2)cc1N` as the compound, how does the cytotoxicity read?
The cytotoxicity was 10.3% (inactive).

Which cytotoxicity does the source give for `CCN(CC)c1ccc2cc(C(=O)Nc3ccccn3)c(=O)oc2c1` here?
The cytotoxicity was 9.8% (inactive).

For `COc1ccc(C2=NOC(C(=O)NCc3ccc(F)cc3)C2)cc1OC` (stereo not drawn), which cytotoxicity is on record?
The cytotoxicity was 55.2% (active).

For `CCOc1ccc(CCNC(=O)C2CCN(c3nn4c(=O)cc(C)nc4s3)CC2)cc1OCC`, which cytotoxicity is on record?
The cytotoxicity was -6.6% (inactive).

With `COc1cccc(-c2nc(NC(C)C)c3ccccc3n2)c1O` as the compound, how does the cytotoxicity read?
The cytotoxicity was 23.8% (inactive).

Which cytotoxicity does the source give for `CCOc1cccc2c1OC1(C)CC2NC(=O)N1c1cccc(F)c1` (stereo not drawn) here?
The cytotoxicity was -12.1% (inactive).

Which cytotoxicity does the source give for `Cc1cc(C)nc(SC2=CS(=O)(=O)c3ccccc32)n1` here?
The cytotoxicity was 4.3% (inactive).

For `O=C(Nc1ccccc1Cl)N1CCN(c2ccc3nnc(-c4ccc(F)cc4)n3n2)CC1`, which cytotoxicity is on record?
The cytotoxicity was 17.7% (inactive).

With `COc1cccc(-c2noc(CCC(=O)Nc3cccnc3)n2)c1` as the compound, how does the cytotoxicity read?
The cytotoxicity was 2% (inactive).

With `COc1ccc(OC)c(-c2cc(C(=O)Nc3cc(C)n(Cc4ccc(Cl)cc4)n3)no2)c1` as the compound, how does the cytotoxicity read?
Its cytotoxicity is 62.5% (active).

Which cytotoxicity does the source give for `Cc1nc(N2CCC(C)CC2)c2c(C)c(C(=O)O)sc2n1` here?
Its cytotoxicity is -38.1% (inactive).

With `CC1CC(C)CN(C(=O)c2cn(C)c3ccc(S(=O)(=O)N(C)C)cc3c2=O)C1` (stereo not drawn) as the compound, how does the cytotoxicity read?
The cytotoxicity was 0.8% (inactive).

For `Cc1ccc(Oc2ccc(S(=O)(=O)N3CCOCC3)cc2C(N)=O)c(-n2nc3ccccc3n2)c1`, which cytotoxicity is on record?
The cytotoxicity was 53.1% (active).

For `CCOC(=O)c1sc2nc(NC(=O)C(C)(C)C)sc2c1C`, which cytotoxicity is on record?
The cytotoxicity was 1.8% (inactive).

Which cytotoxicity does the source give for `CC(C)c1[nH]nc2c1C(C(C)C)C(C#N)=C(N)O2` (stereo not drawn) here?
Its cytotoxicity is -24.3% (inactive).

With `Cn1nnnc1Sc1ncnc2scc(-c3ccccc3)c12` as the compound, how does the cytotoxicity read?
The cytotoxicity was 2.6% (inactive).

Which cytotoxicity does the source give for `O=C(NC1CCN(C(=O)N2c3ccccc3Sc3ccccc32)CC1)c1ccco1` here?
Its cytotoxicity is -12.6% (inactive).

For `CCCCCc1c(C)nc(Nc2nc(C)c3cc(OC)ccc3n2)[nH]c1=O`, which cytotoxicity is on record?
The cytotoxicity was -0.5% (inactive).

With `CC(=O)c1cnc2cc(-c3ccccc3)nn2c1C` as the compound, how does the cytotoxicity read?
The cytotoxicity was -20.8% (inactive).

With `O=C1NC(c2ccccc2)(C(F)(F)F)SC2=NCCCN12` (stereo not drawn) as the compound, how does the cytotoxicity read?
The cytotoxicity was -2.2% (inactive).

Which cytotoxicity does the source give for `CCN(C(=O)c1coc(=O)c2ccccc12)c1cc(OC)ccc1OC` here?
Its cytotoxicity is -6.4% (inactive).

For `Cc1ccc2c(c1)NCCO2`, which cytotoxicity is on record?
Its cytotoxicity is 5.4% (inactive).

Which cytotoxicity does the source give for `Cn1c(-c2ccc3c(c2)OCO3)cnc1NCc1cccc(Cl)c1` here?
The cytotoxicity was 71.3% (active).

For `C=CCn1c(SCC(=O)NC(=O)NCc2ccco2)nc2sc(C)c(C)c2c1=O`, which cytotoxicity is on record?
Its cytotoxicity is -0.5% (inactive).

Which cytotoxicity does the source give for `COC(=O)Nc1sccc1C(=O)Nc1sccc1C(=O)OC` here?
The cytotoxicity was 3.5% (inactive).

Which cytotoxicity does the source give for `NS(=O)(=O)c1ccc(NC=C2C(=O)OC3(CCCCC3)OC2=O)cc1` here?
The cytotoxicity was 6.2% (inactive).

For `COc1ccc(CNC(=O)C2CCCN(S(=O)(=O)c3cnc[nH]3)C2)cc1` (stereo not drawn), which cytotoxicity is on record?
Its cytotoxicity is -4.6% (inactive).

Which cytotoxicity does the source give for `O=S(=O)(Nc1nc2ccccc2nc1NCc1ccco1)c1ccc(Cl)cc1` here?
Its cytotoxicity is 18.1% (inactive).

For `CCOC(=O)c1c(NC(C)=O)sc2c(O)c(CN3CCN(CC)CC3)ccc12`, which cytotoxicity is on record?
Its cytotoxicity is 68% (active).

For `CCS(=O)(=O)n1nc(-c2ccccc2)cc1N`, which cytotoxicity is on record?
The cytotoxicity was 1% (inactive).

Which cytotoxicity does the source give for `Cc1nc(NCc2ccco2)c2c3c(sc2n1)CCC3` here?
The cytotoxicity was 56.1% (active).

For `COCC(=O)Nc1cc(OC)c(Cl)cc1OC`, which cytotoxicity is on record?
Its cytotoxicity is -1.4% (inactive).

For `c1ccc2c(c1)[nH]c1c(N3CCSCC3)ncnc12`, which cytotoxicity is on record?
The cytotoxicity was 44% (inactive).

For `CCN(CC)c1ccc2cc(-c3nnc(-c4ccncc4)o3)c(=O)oc2c1`, which cytotoxicity is on record?
Its cytotoxicity is 59.2% (active).

For `O=C(Nc1ccc(N2CCN(C(=O)c3ccco3)CC2)c(Cl)c1)c1c(F)c(F)c(F)c(F)c1F`, which cytotoxicity is on record?
The cytotoxicity was 56% (active).

For `O=C(Nc1ccc(O)cc1)c1ccc(C(=O)c2ccccc2)o1`, which cytotoxicity is on record?
Its cytotoxicity is -1.5% (inactive).

For `Cc1ccccc1C(=O)N1CCN(c2ccc(NC(=O)c3ccco3)cc2Cl)CC1`, which cytotoxicity is on record?
Its cytotoxicity is 11.7% (inactive).

Which cytotoxicity does the source give for `CC(=O)NC(CCS(C)(=O)=O)C(=O)Nc1c(C)cccc1C` (stereo not drawn) here?
The cytotoxicity was 10.4% (inactive).

For `CCn1[nH]c(=O)c(=Nc2c(C)n(C)n(-c3ccccc3)c2=O)cc1-c1ccc(Cl)cc1`, which cytotoxicity is on record?
Its cytotoxicity is -9.8% (inactive).

Which cytotoxicity does the source give for `CCOc1ccc(OC(=O)c2cccnc2)cc1` here?
Its cytotoxicity is 4.1% (inactive).

For `COc1ccccc1CNC(=O)CN(c1ccc(C)cc1)S(=O)(=O)c1c(C)n[nH]c1C`, which cytotoxicity is on record?
Its cytotoxicity is 4.9% (inactive).

With `COc1ccc(-c2cn3c(n2)CCC3)cc1` as the compound, how does the cytotoxicity read?
The cytotoxicity was 14.1% (inactive).

With `Clc1ccccc1CN(Cc1ccccc1)c1ncnc2nc[nH]c12` as the compound, how does the cytotoxicity read?
The cytotoxicity was 82.7% (active).

With `Cc1ccc(CC2SC(=O)NC2=O)cc1Cl` (stereo not drawn) as the compound, how does the cytotoxicity read?
The cytotoxicity was -2.2% (inactive).

For `COc1ccc(-c2nnc(SCC(=O)NC(C)c3ccccc3)o2)cc1OC` (stereo not drawn), which cytotoxicity is on record?
Its cytotoxicity is -26.2% (inactive).
